# Screens (PubChem)
# The list is not random: actives were taken first. Their share in the collection is about 11%.
# Pf growth 48h = Primary qHTS for delayed death inhibitors of the malarial parasite plastid, 48 hour incubation; P. falciparum luciferase growth in erythrocytes, 48 h; Potency, µM (highest dose often 28.7 µM), without a hit: top-dose activity change, negative = inhibition, hits mostly inhibitors; 310,000 compounds, 5.9% hits
#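 Compounds are pin-transferred into medium, infected erythrocytes (2% hematocrit, 0.1% parasitemia final) are added, and plates sit one parasite generation at 37 C in 5% CO2. Detection reagent is then added and luminescence measured.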
# AmpC no deterg = qHTS Inhibitors of AmpC Beta-Lactamase (assay without detergent); Potency, µM (doses to about 57.1 µM), without a hit: at the highest dose activity change, negative = inhibition, usual class: inhibitors; AmpC nitrocefin hydrolysis, absorbance 480 nm, 0.0001% Triton; 330,000 compounds, 0.52% hits; P00811; AID 485341, 2010;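 further: plate controls were no compound for no effect and no enzyme for full effect; nearly all actives have a fitted effect of over 20% in size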
# Target sequence (P00811 whole entry, looked up): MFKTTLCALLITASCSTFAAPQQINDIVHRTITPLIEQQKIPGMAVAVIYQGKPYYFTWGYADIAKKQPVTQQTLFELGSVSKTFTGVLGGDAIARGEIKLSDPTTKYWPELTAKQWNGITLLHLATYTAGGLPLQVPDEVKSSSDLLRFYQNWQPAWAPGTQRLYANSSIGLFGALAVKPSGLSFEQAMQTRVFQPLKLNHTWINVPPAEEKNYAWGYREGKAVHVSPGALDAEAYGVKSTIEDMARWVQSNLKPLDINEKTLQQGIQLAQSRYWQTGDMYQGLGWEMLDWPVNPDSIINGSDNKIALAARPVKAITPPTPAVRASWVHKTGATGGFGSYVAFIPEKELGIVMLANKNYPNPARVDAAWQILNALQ
#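 AmpC (5.3 nM in the dispensed reagent) in 20 mM phosphate pH 7.0 with 0.01% (detergent screen) or 0.0001% Triton X-100 was preincubated with compounds for 15 min at room temperature. Nitrocefin was then added from an 800 uM solution, and hydrolysis was followed at 480 nm.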
# Pf growth 96h = Primary qHTS for delayed death inhibitors of the malarial parasite plastid, 96 hour incubation; P. falciparum luciferase reporter growth, 96 h; Potency, µM (series often up to 28.7 µM), inactives show at the top dose activity change, negative = inhibition, most hits filed as inhibitors; 320,000 compounds, 6.9% hits
#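 Compounds incubated with erythrocytes infected by luciferase-expressing P. falciparum (2% hematocrit, 0.05% parasitemia final) for 96 hours, 37 C in 5% CO2. Growth inhibition scored as decreased luciferase luminescence.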
# AmpC detergent = qHTS Inhibitors of AmpC Beta-Lactamase (assay with detergent) | AmpC hydrolysis of nitrocefin, absorbance 480 nm, 0.01% Triton | Potency, µM (highest dose often 114 µM), for the others: at the top dose activity change, negative = inhibition, hits mostly inhibitors | P00811 | 370,000 compounds, 0.041% hits;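 further: 0% = no-compound wells and -100% = no-enzyme wells; nearly all actives have a fitted effect of over 25% in size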
#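 AmpC (5.3 nM in the dispensed reagent) in 20 mM phosphate pH 7.0 with 0.01% (detergent screen) or 0.0001% Triton X-100 was preincubated with compounds for 15 min at room temperature. Nitrocefin was then added from an 800 uM solution, and hydrolysis was followed at 480 nm.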
# AMA1-RON2 inh = qHTS for Inhibitors of AMA1-RON; Towards Development of Antimalarial Drug Lead: Primary Screen | AlphaScreen AMA1-biotinylated RON2 peptide binding | Potency, µM (top dose mostly 58.2 µM), for the others: top-dose activity change, negative = inhibition, usual class: inhibitors | 360,000 compounds, 0.2% hits | AID 720542, 2013;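 further: 0% = vehicle wells and -100% = peptide control; nearly all actives have a fitted effect of over 45% in size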
#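 AMA1 (3D7) with his tag at 25 nM final met compounds first, then biotinylated RON2 peptide at 25 nM; detection used donor plus acceptor beads, 10 µg/mL apiece, read by AlphaScreen after 30 min at room temperature.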
# HCV inhibitor = qHTS Assay for Inhibitors of Hepatitis C Virus (HCV); 340,000 compounds, 3.4% hits; AID 651820, 2012; Huh7.5.1 HCVcc-Cre infection, luciferase reporter, 44 h; Potency, µM (doses to about 41.8 µM), inactives show at the highest dose activity change, negative = inhibition, actives largely listed as inhibitors
#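 Antiviral activity was scored by luciferase reporter output from cells infected with HCVcc-Cre (~0.5 moi) in presence of compound, 44 h infection period, cells seeded 1,000/well 4 h prior.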
# Active calls of the source: *; ? = inconclusive; nt = not tested or not shown; [ ] = remark or other dose. The call rests on the fitted dose curve; in most records, active means well fitted curve in the direction sought with a large enough effect; inconclusive means small, poorly fitted or top-dose-only effect, or another doubt; inactive means no such curve, though single readings can be large; an effect the other way counts as inactive or inconclusive. Unless noted, on the % scale 0 is the no-effect control and ±100 the full control effect; potency means the concentration at half of the fitted maximal effect.
SMILES,Pf growth 48h,AmpC no deterg,Pf growth 96h,AmpC detergent,AMA1-RON2 inh,HCV inhibitor
CC(=O)c1ccc(N(C(=O)Cc2c[nH]c3ccccc23)C(C(=O)NC2CCCCC2)c2cccs2)cc1 (centres undefined),3.7µM*,-34%,29%,0%,-18%,?
COc1ccc(S(=O)(=O)N2CCOC23CCN(S(=O)(=O)c2cccs2)CC3)cc1,?,-16%,?,0%,12%,6%
CCN(c1ccccc1)S(=O)(=O)c1ccc(OC)c(OC)c1,nt,1%,10%,?,3%,14%
CCCOc1cccc(C(=O)Nc2cc(-c3ccccc3)no2)c1,nt,nt,nt,16%,nt,nt
CC(C)Sc1nc(SCC(=O)NCc2ccco2)c2c3c(sc2n1)COC(C)(C)C3,?,21%,2.6µM*,-13%,-13%,?
CC(=O)c1ccc(NC(=O)CCC(=O)N2CC(C)Oc3ccc(C)cc32)cc1 (centres undefined),7%,26%,-1%,-1%,0%,10µM*
NC(=S)NN=C1c2ccccc2-c2c(F)c(F)c(F)c(F)c21,nt,nt,nt,nt,4%,?
COC(=O)c1[nH]c2c(c1C)C(=O)CC(c1cc(OC)c(OC)c(OC)c1)C2 (centres undefined),?,-2%,-17%,1%,-1%,10µM*
N#C/C(=C\Nc1ccccc1O)c1nc2ccccc2o1,1.7µM*,-47%,10µM*,-4%,47%,10µM*
Cn1cc(S(=O)(=O)N2CCCC2)cc1C(=O)Nc1ccc(C(F)(F)F)cc1,nt,nt,nt,-7%,nt,nt
O=S(=O)(Nc1ccc(-c2csc(-c3ccccc3)n2)cc1)c1ccccc1,16%,-32%,0.66µM*,?,-14%,?
Cc1cccc(N2CCN(C(=O)C(C)n3nc(C)n4c(cc5occc54)c3=O)CC2)c1C (centres undefined),nt,127%,-21%,10%,-10%,10µM*
Cc1ccc(OCCCn2c(-c3ccc(Cl)cc3)nc3ccccc3c2=O)c(C)c1,nt,nt,nt,2%,nt,nt
Cc1cc(=O)[nH]c(Nc2ccc(C(=O)OC(C)C)cc2)n1,?,-30%,2.6µM*,?,-5%,-16%
COc1ccc(C(=O)Oc2c(Sc3ccc(C)cc3)c(C)nn2C(C)(C)C)c(OC)c1,nt,nt,nt,3%,nt,nt
Clc1ccc(/C=C/c2nc3ccccc3[nH]2)c(Cl)c1,9%,11µM*,-70%,-4%,-5%,?
Cc1c(OCC(=O)N(C)C)ccc2c3c(c(=O)oc12)CCCCC3,12%,64%,26%,-1%,-6%,?
CN(C)CC#CCC(O)(c1ccccc1)c1ccccc1,-17%,3%,-26%,-4%,-20%,2%
COc1ccc(/C=C2/C(=O)N(CC3CCCO3)C(=S)N2C)c(OC)c1 (centres undefined),7%,-11%,0%[5.75 µM],?,-17%,-10%
Cc1ccccc1NC(=O)CCn1nc(-c2ccc(Cl)cc2)c2ccccc2c1=O,nt,nt,nt,2%,nt,nt
FC(F)(F)c1cccc(/C=N/NC(=S)NC2CCCCC2)c1,?,-42%[11.4 µM],?,?,44%,-4%
CCOc1ccc(-n2nc(CO)c(C(=O)NCc3cccs3)n2)cc1,nt,nt,nt,2%,nt,nt
Cc1cccc2cc(CN(C(=O)c3cccc(Cl)c3)c3ccccc3)c(=O)[nH]c12,nt,nt,nt,17%,nt,nt
COc1ccc(CN(C)C(=O)CCc2ccc(S(=O)(=O)N3CCCCCC3)cc2)c(OC)c1,13µM*,69%,?,-8%,-2%,?
O=C(Nc1cccc2cccnc12)c1ccc(Br)o1,28%,-22%,nt,6%,5%,?
SMILES,Pf growth 48h,AmpC no deterg,Pf growth 96h,AmpC detergent,AMA1-RON2 inh,HCV inhibitor
Cc1ccc(C)c(NC(=S)NC(NC(=O)N(C)C)C(Cl)(Cl)Cl)c1 (centres undefined),?,-34%,?,2%,7%,1%
CCOC(=O)C1=C(C)NC(=O)NC1/C=C/c1ccccc1OC (centres undefined),2%,-14%,-21%,-2%,-18%,?
C/C(=N\NC(=O)c1nnn(-c2nonc2N)c1-c1cccs1)c1ccc(C)cc1,-4%,-26%,-22%,-1%,-3%,-24%
O=C(CN1CCN(C(C(=O)Nc2ccc(F)cc2)c2ccccc2)CC1)NC1CC1 (centres undefined),?,-11%,15µM*,3%,14%,30%
CCOc1ccc(CCNC(=O)CSc2nnnn2-c2ccccc2)cc1OCC,nt,nt,nt,-3%,nt,nt
Cc1ccc(OCC(=O)NC2CCCCCC2)cc1C,30%,2%,10µM*,-9%,-7%,3%
CCc1cc(=O)oc2cc(C)cc(OC(C)C(=O)NCc3ccccn3)c12 (centres undefined),3.7µM*,1%,2.1µM*,-14%,-7%,-14%
Cc1cnc(C(=O)Nc2ccccc2-n2cccc2)cn1,8%,-9%,12µM*,15%,30%,-27%
CCc1ccc(NC(=O)CSc2ccc(-c3sc(-c4ccccc4)nc3C)nn2)cc1,nt,nt,nt,14%,nt,nt
O=C(OCC1CCCO1)c1ccc2c(c1)N(Cc1ccccc1F)C(=O)c1ccccc1S2(=O)=O (centres undefined),nt,nt,nt,2%,nt,nt
CCc1ccccc1NC(=O)c1ccc2c(c1)nnn2C1CCCC1,nt,nt,nt,0%,nt,nt
CC(C)(C)C1CCC(=NNC(=O)CC(=O)NCc2ccccc2)CC1 (centres undefined),10%,-22%,2.1µM*,?,19%,46%
CC(=O)N1CCOc2ccc(S(=O)(=O)NCCc3ccccc3)cc21,10%,-5%,?,-15%,9%,-7%
